Data taken from PubChem BioAssay (Tox21).
Results filed as inconclusive are left out. Activity calls are given as the source filed them. Unless noted, calls come from the whole dose curve; as a rule, active = well fitted curve in the direction sought with a large enough effect in the repeat runs; inconclusive = weak or mixed curves; inactive = no such curve, though single readings can be large; an effect the other way counts as inactive or inconclusive.

Assays:
[1] = biological target: Thyrotropin-releasing hormone receptor (Homo sapiens) (UniProt P34981); test: qHTS assay to identify small molecule agonists of the thyrotropin-releasing hormone receptor (TRHR) signaling pathway (AID 1346891; calls by dose curve; note: series mostly up to about 58 µM)
Summary of the method: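 TRHR-expressing HEK293 cells were plated 18 h at 37 °C/5% CO2, loaded with calcium dye 2 h at 37 °C, then given compound in DMSO; fluorescence was read kinetically for 3 min at 1 s intervals.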

[2] = Human pregnane X receptor (PXR) small molecule agonists, qHTS cell viability counter screen (AID 1346977); note: nearly all actives have a fitted effect of over 50% in size; note: potency is the fitted concentration of half-maximal effect
Summary of the method: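 PXR-Luc HepG2 cells in medium with 5% charcoal-stripped FBS were pre-incubated 5hr, then exposed to compounds for 24hr at 37C. Viability was read in the same wells by CellTiter-Fluor fluorescence, reagent added after 23hr with a 1hr incubation.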

[3] = Caspase-3/7 induction in HepG2 cells by small molecules, qHTS assay (AID 1346978); note: nearly all actives have a fitted effect of over 15% in size
Summary of the method: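 Wild-type HepG2 cells, 2,000/well, settled 5 hr at 37 C and 5% CO2, then compound-treated for 17 hr; caspase-3/7 activity read by luminescent Caspase-Glo 3/7 after 30 min at room temperature.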

[4] = Caspase-3/7 induction in CHO-K1 cells by small molecules, qHTS assay (AID 1346980); note: nearly all actives have a fitted effect of over 15% in size
Summary of the method: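 Wild-type CHO-K1 cells exposed to compounds for 17hr at 37 C, 5% CO2. Caspase-3/7 activity then measured by Caspase-Glo 3/7 luminescence after 30min at room temperature.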

[5] = Caspase-3/7 induction in HepG2 cells by small molecules, qHTS cell viability counter screen (AID 1346981); note: series mostly up to about 92 µM; nearly all actives have a fitted effect of over 30% in size
Summary of the method: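 Fluorescence read-out of live-cell protease activity (CellTiter-Fluor) after 1 hr with reagent. This was measured in the same wells as the caspase-3/7 luminescence, on HepG2 cells exposed to DMSO-dissolved compounds for 16 hr at 37 C.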

[6] = biological target: Nuclear receptor subfamily 1 group I member 2 (Homo sapiens) (UniProt O75469); test: Human pregnane X receptor (PXR) small molecule agonists, qHTS assay (AID 1346982); note: nearly all actives have a fitted effect of over 35% in size; note: potency is the fitted concentration of half-maximal effect
Summary of the method: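 HepG2 PXR-Luc reporter line, 5% charcoal-stripped FBS; 5 hr pre-incubation, compound (DMSO) 24 hr at 37 C/5% CO2; ONE-Glo 30 min RT; luminescence read-out.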

[7] = biological target: Cytochrome P450 2C19 (Homo sapiens) (UniProt P33261); test: Cytochrome P450 Family 2 Subfamily C Member 19 (CYP2C19) small molecule antagonists: luciferase reporter qHTS assay (AID 1671197); note: nearly all actives have a fitted effect of over 65% in size; note: potency is the fitted concentration of half-maximal effect
Summary of the method: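 CYP2C19 P450-Glo, 1536-well qHTS. Cpd + enzyme/proluciferin substrate 10 min RT; + NADPH regen, 37C 1 h; stop with luciferin detection reagent, 20 min RT, luminescence (RLU). Pos ctrl ketoconazole.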

[8] = biological target: Cytochrome P450 2C9 (Homo sapiens) (UniProt P11712); test: Cytochrome P450 Family 2 Subfamily C Member 9 (CYP2C9) small molecule antagonists: luciferase reporter qHTS assay (AID 1671198); note: nearly all actives have a fitted effect of over 50% in size; note: potency is the fitted concentration of half-maximal effect
Summary of the method: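 P450-Glo proluciferin substrate with CYP2C9 enzyme; 10 min RT preincubation, then NADPH regeneration 1 h at 37C; luciferin detection reagent 20 min RT, luminescence in relative luminescence units.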

[9] = biological target: Cytochrome P450 1A2 (Homo sapiens) (UniProt P05177); test: Cytochrome P450 Family 1 Subfamily A Member 2 (CYP1A2) small molecule antagonists: luciferase reporter qHTS assay (AID 1671199); note: nearly all actives have a fitted effect of over 50% in size; note: potency is the fitted concentration of half-maximal effect
Summary of the method: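 Luminescence readout (relative luminescence units) after luciferin detection reagent, 20 min RT. Preceded by 1 h room-temperature CYP1A2 reaction with NADPH regeneration solution following 10 min compound preincubation with enzyme and proluciferin substrate. Furafylline positive control.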

[10] = biological target: Voltage-gated inwardly rectifying potassium channel KCNH2 (Homo sapiens) (UniProt Q12809); test: Human Ether-a-go-go-Related Gene (hERG) channel small molecule antagonists: fluorescence cell-based qHTS assay (AID 1671200);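 note: hERG-expressing U2OS cells given a thallium stimulus after FluxOR II dye loading; series mostly up to about 77 µM; nearly all actives have a fitted effect of over 50% in size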
Summary of the method: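 U2OS cells expressing the channel were plated at 1000 cells/well, incubated overnight at 37 C, then loaded with FluxOR II thallium-sensitive dye for 1 h at room temperature in the dark, with a further 10 min at room temperature before stimulation.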

[11] = biological target: Cytochrome P450 3A4 (Homo sapiens) (UniProt P08684); test: Cytochrome P450 Family 3 Subfamily A Member 4 (CYP3A4) small molecule antagonists: luciferase reporter qHTS assay (AID 1671201); note: nearly all actives have a fitted effect of over 50% in size; note: potency is the fitted concentration of half-maximal effect
Summary of the method: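 P450-Glo CYP3A4 system with proluciferin substrate; compounds preincubated 10 min RT with enzyme-substrate mix, then NADPH regeneration added for 1 h RT. Detection reagent 20 min, luminescence read as relative luminescence units.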

[12] = Caspase-3/7 induction in CHO-K1 cells by small molecules, qHTS cell viability counter screen (AID 1346979); note: nearly all actives have a fitted effect of over 35% in size; note: potency is the fitted concentration of half-maximal effect
Summary of the method: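 Wild-type CHO-K1 cells were seeded at 1,500 per well, rested 5hr at 37 C, then exposed to compounds in DMSO. After 16hr, CellTiter-Fluor reagent was added and fluorescence read 1hr later as the viability measure.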

[13] = biological target: Cytochrome P450 2D6 (Homo sapiens) (UniProt P10635); test: Cytochrome P450 Family 2 Subfamily D Member 6 (CYP2D6) small molecule antagonists: luciferase reporter qHTS assay (AID 1671196); note: nearly all actives have a fitted effect of over 50% in size; note: potency is the fitted concentration of half-maximal effect
Summary of the method: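 Luminogenic proluciferin substrate, CYP2D6 enzyme; 10 min RT preincubation with compound, NADPH regeneration system added, 1 h RT. Stop/detection reagent, 20 min RT, luminescence read (RLU). Signal proportional to CYP activity.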

[14] = biological target: Nuclear receptor subfamily 1 group I member 2 (Rattus norvegicus) (UniProt Q9R1A7); test: Rat pregnane X receptor (rPXR) activation by small molecules, qHTS assay (AID 1346983); conditions: rPXR luciferase reporter cells, One-Glo luminescence, 24 h; max activation: active compounds read high; note: nearly all actives have a fitted effect of over 20% in size
Summary of the method: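 Cell-based rPXR activation assay: rPXR cells, 2,000 per well, rested 5hr at 37 C, then exposed to compounds in DMSO for 24 hr at 37 C. Luciferase activity read by One-Glo luminescence after 30 min at room temperature.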

[15] = biological target: Nuclear receptor subfamily 1 group I member 2 (Homo sapiens) (UniProt O75469); test: CYP3A4 induction through human pregnane X receptor (PXR) by small molecules, qHTS assay (AID 1346984); note: nearly all actives have a fitted effect of over 40% in size
Summary of the method: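 HepG2-derived DPX-2 line carrying PXR plus a CYP3A4-promoter luciferase reporter; cells plated 5 hr, compound-exposed 24 hr at 37C. CYP3A4 activity probed with 3uM (final) Luciferin-IPA for 3hr, then luciferase read after One-Glo.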

[16] = biological target: Nuclear receptor subfamily 1 group I member 2 (Homo sapiens) (UniProt O75469); test: Human pregnane X receptor (PXR) activation by small molecules, qHTS assay (AID 1346985); note: nearly all actives have a fitted effect of over 40% in size
Summary of the method: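 DPX-2 cells (HepG2 co-transfected with a PXR response element and a CYP3A4-promoter luciferase construct) were seeded at 2,000 per well, rested 5 hr at 37C, then exposed to DMSO-dissolved compounds for 24 hr. Activation was read as luciferase luminescence.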
% is set by controls: 0 for no effect and ±100 for the full control effect.

Sequence of Nuclear receptor subfamily 1 group I member 2 (Homo sapiens) (O75469 whole entry, looked up): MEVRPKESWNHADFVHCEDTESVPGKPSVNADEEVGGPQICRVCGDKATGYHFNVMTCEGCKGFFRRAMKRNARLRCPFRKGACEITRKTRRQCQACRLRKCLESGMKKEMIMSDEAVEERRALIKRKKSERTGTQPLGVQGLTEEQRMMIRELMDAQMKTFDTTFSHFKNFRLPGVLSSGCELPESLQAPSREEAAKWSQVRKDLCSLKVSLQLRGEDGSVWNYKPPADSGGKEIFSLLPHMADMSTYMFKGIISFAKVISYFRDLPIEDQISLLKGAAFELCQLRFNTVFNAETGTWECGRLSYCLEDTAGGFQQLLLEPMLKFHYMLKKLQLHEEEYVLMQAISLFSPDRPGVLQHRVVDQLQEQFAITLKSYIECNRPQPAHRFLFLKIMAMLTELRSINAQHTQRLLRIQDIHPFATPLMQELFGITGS
Sequence of Nuclear receptor subfamily 1 group I member 2 (Rattus norvegicus) (Q9R1A7 whole entry, looked up): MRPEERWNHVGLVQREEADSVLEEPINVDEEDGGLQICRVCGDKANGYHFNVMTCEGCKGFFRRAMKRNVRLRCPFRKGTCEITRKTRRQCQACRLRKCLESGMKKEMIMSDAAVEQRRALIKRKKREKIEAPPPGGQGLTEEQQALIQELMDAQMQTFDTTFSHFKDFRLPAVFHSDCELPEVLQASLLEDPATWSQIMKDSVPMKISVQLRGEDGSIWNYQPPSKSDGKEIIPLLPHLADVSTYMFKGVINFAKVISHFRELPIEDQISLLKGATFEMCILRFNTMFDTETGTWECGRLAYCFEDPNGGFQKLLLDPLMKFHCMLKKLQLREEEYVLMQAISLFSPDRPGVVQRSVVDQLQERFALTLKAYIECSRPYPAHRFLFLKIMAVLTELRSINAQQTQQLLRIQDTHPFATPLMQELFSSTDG
Sequence of Cytochrome P450 2D6 (Homo sapiens) (P10635 whole entry, looked up): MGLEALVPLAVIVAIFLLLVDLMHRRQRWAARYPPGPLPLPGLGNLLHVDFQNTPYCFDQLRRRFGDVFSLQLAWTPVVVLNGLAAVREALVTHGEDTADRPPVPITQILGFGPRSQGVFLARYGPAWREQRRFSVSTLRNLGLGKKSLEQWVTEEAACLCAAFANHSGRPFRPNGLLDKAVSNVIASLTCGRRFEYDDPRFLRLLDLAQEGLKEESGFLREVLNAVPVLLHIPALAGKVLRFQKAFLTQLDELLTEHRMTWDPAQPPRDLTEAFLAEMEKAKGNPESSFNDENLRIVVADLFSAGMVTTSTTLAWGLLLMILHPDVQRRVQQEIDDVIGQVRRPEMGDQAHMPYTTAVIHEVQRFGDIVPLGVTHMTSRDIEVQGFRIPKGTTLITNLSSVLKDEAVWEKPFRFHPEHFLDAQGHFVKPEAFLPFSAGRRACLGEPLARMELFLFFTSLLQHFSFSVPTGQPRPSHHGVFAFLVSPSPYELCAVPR
Sequence of Cytochrome P450 3A4 (Homo sapiens) (P08684 whole entry, looked up): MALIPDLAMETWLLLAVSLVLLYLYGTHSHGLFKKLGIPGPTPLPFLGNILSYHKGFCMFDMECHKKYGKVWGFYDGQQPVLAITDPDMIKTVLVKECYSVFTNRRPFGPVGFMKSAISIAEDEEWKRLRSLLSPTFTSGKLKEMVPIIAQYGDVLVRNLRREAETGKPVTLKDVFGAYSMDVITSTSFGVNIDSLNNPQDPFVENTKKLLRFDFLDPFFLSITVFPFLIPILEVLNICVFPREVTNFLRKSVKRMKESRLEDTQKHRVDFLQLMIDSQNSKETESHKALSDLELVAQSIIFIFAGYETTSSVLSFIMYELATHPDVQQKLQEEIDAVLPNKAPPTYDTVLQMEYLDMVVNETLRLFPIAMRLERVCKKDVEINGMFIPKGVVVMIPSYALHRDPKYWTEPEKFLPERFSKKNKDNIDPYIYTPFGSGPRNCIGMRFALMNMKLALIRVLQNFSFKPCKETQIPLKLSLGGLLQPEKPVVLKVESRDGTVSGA
Sequence of Thyrotropin-releasing hormone receptor (Homo sapiens) (P34981 whole entry, looked up): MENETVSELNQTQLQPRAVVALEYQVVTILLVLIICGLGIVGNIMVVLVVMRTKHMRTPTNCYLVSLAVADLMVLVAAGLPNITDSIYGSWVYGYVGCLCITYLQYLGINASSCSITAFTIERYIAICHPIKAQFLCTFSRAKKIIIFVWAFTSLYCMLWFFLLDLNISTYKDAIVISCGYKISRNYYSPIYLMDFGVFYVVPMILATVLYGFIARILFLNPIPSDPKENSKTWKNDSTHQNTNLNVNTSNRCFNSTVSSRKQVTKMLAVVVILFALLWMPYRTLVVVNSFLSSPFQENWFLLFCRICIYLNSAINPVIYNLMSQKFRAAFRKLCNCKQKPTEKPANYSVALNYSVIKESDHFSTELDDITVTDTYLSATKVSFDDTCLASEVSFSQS
Sequence of Cytochrome P450 1A2 (Homo sapiens) (P05177 whole entry, looked up): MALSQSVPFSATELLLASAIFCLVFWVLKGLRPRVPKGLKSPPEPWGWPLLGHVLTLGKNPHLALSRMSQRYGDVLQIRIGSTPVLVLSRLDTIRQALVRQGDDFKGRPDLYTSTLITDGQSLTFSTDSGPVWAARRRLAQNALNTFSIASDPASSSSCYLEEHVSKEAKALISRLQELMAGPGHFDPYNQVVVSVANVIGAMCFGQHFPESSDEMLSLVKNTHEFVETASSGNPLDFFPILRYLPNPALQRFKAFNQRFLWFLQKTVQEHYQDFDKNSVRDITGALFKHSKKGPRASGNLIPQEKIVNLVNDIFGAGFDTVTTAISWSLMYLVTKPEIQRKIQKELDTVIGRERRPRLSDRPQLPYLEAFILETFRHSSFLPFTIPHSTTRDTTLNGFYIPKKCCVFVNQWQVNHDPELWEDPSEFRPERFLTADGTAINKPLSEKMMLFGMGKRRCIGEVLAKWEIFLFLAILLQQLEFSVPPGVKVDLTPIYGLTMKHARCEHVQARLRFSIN
Sequence of Cytochrome P450 2C9 (Homo sapiens) (P11712 whole entry, looked up): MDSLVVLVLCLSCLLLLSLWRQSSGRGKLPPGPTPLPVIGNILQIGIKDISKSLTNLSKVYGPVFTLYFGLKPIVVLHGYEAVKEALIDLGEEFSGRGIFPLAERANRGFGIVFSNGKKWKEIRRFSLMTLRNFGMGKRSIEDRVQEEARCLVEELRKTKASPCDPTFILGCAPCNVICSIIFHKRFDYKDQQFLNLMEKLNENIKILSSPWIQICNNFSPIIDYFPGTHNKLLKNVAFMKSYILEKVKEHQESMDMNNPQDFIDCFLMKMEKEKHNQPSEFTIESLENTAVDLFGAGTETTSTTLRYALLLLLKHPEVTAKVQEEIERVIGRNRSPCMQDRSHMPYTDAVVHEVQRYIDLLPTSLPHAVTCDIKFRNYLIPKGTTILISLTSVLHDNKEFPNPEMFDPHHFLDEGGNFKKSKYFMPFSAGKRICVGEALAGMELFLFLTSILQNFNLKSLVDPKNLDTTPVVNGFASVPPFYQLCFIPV
Sequence of Voltage-gated inwardly rectifying potassium channel KCNH2 (Homo sapiens) (Q12809 whole entry, looked up): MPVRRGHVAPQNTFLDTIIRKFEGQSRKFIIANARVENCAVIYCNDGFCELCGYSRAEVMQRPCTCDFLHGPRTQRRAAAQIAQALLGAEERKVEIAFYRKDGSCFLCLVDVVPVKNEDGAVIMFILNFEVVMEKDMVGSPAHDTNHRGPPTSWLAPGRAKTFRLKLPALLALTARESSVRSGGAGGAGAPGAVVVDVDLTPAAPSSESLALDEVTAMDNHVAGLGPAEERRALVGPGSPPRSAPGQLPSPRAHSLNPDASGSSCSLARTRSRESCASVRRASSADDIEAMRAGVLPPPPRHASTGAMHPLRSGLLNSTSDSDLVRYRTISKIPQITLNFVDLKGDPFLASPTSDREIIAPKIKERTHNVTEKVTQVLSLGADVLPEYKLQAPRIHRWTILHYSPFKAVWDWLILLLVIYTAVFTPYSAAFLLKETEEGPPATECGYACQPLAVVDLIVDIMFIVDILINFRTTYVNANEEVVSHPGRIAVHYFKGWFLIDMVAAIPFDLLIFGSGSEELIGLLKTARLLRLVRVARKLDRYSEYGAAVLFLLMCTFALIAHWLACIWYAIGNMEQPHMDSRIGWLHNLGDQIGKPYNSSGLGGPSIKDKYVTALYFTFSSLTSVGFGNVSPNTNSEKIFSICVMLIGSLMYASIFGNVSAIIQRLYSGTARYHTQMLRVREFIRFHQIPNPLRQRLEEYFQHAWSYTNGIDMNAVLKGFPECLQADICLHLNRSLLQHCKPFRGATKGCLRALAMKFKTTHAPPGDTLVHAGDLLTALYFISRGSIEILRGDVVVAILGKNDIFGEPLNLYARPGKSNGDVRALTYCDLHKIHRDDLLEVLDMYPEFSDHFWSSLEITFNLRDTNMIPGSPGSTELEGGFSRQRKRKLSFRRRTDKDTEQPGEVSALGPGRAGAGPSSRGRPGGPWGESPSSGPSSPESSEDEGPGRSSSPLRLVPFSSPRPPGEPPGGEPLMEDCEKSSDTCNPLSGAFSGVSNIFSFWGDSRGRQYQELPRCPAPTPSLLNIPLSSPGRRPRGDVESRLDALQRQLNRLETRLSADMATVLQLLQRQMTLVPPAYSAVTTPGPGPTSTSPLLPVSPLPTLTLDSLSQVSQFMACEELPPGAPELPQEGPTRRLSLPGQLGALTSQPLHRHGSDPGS
Sequence of Cytochrome P450 2C19 (Homo sapiens) (P33261 whole entry, looked up): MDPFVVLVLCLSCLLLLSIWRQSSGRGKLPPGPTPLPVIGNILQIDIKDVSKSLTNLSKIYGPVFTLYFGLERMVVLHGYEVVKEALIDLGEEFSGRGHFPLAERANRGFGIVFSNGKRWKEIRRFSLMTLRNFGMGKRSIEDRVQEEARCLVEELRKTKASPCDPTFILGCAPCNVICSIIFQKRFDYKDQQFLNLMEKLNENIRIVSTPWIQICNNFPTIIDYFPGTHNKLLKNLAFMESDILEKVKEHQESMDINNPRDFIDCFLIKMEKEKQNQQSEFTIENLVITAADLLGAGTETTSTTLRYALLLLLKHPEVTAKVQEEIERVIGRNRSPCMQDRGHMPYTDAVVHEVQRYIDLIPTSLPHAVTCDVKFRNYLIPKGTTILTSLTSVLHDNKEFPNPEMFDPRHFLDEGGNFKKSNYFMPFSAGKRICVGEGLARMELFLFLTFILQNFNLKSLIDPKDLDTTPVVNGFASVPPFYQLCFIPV

C=C/C(C)=C/C/C=C(\C)CCC=C(C)C
inactive: Potency [1] | Potency [2] | Potency [3] | Potency [4] | Potency [5] | Potency [9] | Potency [10]
active: Potency [6] 27.3 µM | Potency [7] 31.7 µM | Potency [8] 31.7 µM | Potency [11] 15.9 µM

O=[N+]([O-])c1ccc(Nc2ccc(Nc3ccccc3)c(S(=O)(=O)O)c2)c([N+](=O)[O-])c1
inactive: Potency [1] | Potency [3] | Potency [4] | Potency [13] | Potency [7] | Potency [9] | Potency [10] | Potency [11]
active: Potency [2] 68.6 µM | Potency [12] 54.5 µM | Potency [8] 35.6 µM

O=C(OCC(O)CO)c1ccccc1Nc1ccnc2cc(Cl)ccc12 (configuration not stated)
inactive: Potency [1] | Potency [3] | Potency [4] | Potency [5] | max activation [14] -2.2% | Potency [15] | Potency [16] | Potency [10]
active: Potency [2] 26.6 µM | Potency [6] 11.9 µM | Potency [13] 13.8 µM | Potency [7] 8.71 µM

O=C(O)CCc1nc(-c2ccccc2)c(-c2ccccc2)o1
inactive: Potency [1] | Potency [2] | Potency [3] | Potency [12] | Potency [4] | max activation [14] -4.22% | Potency [15] | Potency [16] | Potency [13] | Potency [7] | Potency [9] | Potency [10] | Potency [11]

CC(C)(c1ccccc1)c1ccccc1
inactive: Potency [1] | Potency [2] | Potency [3] | Potency [12] | Potency [4] | Potency [7] | Potency [8] | Potency [11]
active: Potency [13] 58.8 µM

CC(C)=CCC/C(C)=C/CC/C(C)=C/C(=O)OCC(=O)[C@@]1(O)CC[C@H]2[C@@H]3CCC4=CC(=O)C=C[C@]4(C)[C@H]3[C@@H](O)C[C@@]21C
inactive: Potency [1] | Potency [2] | Potency [3] | Potency [4] | Potency [9] | Potency [10]
active: Potency [12] 18.8 µM | Potency [6] 1.88 µM | Potency [7] 7.76 µM | Potency [8] 3.89 µM

Oc1cc2c(cc1O)[C@H]1c3ccc(O)c(O)c3OC[C@@]1(O)C2
active: Potency [2] 27.6 µM | Potency [12] 27.6 µM | Potency [13] 36 µM | Potency [8] 32.1 µM | Potency [9] 36 µM
inactive: Potency [1] | Potency [3] | Potency [4] | Potency [6] | Potency [10]

CCn1cc(C(=O)O)c(=O)c2cc(F)c(N3CCNCC3)cc21
inactive: Potency [1] | Potency [2] | Potency [3] | Potency [4] | Potency [5] | Potency [6] | max activation [14] 7.46% | Potency [15] | Potency [13] | Potency [9] | Potency [10]

CN1C(C(=O)Nc2ccccn2)=C(O)c2sccc2S1(=O)=O
inactive: Potency [1] | Potency [2] | Potency [3] | Potency [4] | Potency [5] | Potency [6] | max activation [14] -1.49% | Potency [15] | Potency [16] | Potency [13] | Potency [7] | Potency [9] | Potency [10] | Potency [11]
active: Potency [8] 13.8 µM
